Data taken from PubChem BioAssay (NCATS).
Records with an inconclusive call do not appear. The source made the active and inactive calls. Unless noted, calls come from the whole dose curve; as a rule, active = well fitted curve in the direction sought with a large enough effect; inconclusive = small, poorly fitted or top-dose-only effect, or another doubt; inactive = no such curve, though single readings can be large; an effect the other way counts as inactive or inconclusive.

What was measured:
[1] = target: Flap endonuclease 1 (Homo sapiens) (UniProt P39748); experiment: qHTS Validation Assay for the Inhibitors of Human Flap endonuclease 1 (FEN1) (AID 488816); note: % is set by controls: 0 for no effect and ±100 for the full control effect
Summary of the method: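 Human FEN1 (10 nM) preincubated 15 min at room temperature with compounds, then flap DNA substrate added at 50 nM final. Fluorescence read at 0 and 15 min; concentration-response fitted with four-parameter Hill equation.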

[2] = target: ATP-dependent 6-phosphofructokinase (Trypanosoma brucei brucei) (UniProt O15648); experiment: qHTS Assay to Find Inhibitors of T. brucei phosphofructokinase: hit validation (AID 492961); note: potency is the fitted concentration of half-maximal effect
Summary of the method: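 Luminescence from ADP-Glo reports ADP generated as T. brucei PFK (1.25 nM) phosphorylates 0.5 mM fructose-6-phosphate using 0.1 mM ATP. Reactions ran 45 min at room temperature, pH 8.0.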

[3] = target: M-phase phosphoprotein 8 (Homo sapiens) (UniProt Q99549); experiment: qHTS Validation Assay for Inhibitors for MPP8 Chromodomain Interactions with Methylated Histone Tails (AID 488949); note: nearly all actives have a fitted effect of over 55% in size; note: potency is the fitted concentration of half-maximal effect
Summary of the method: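 MPP8 (50 nM) was pre-bound to 50 nM biotinylated H3(1-18)K9me3 peptide in PBS pH 7.4 with 0.01% Tween-20. Compounds were then added for 30 min at room temperature, and complex disruption was read by AlphaScreen with streptavidin donor and nickel-chelate acceptor beads.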

[4] = target: D(1A) dopamine receptor (Homo sapiens) (UniProt P21728); experiment: HTS Assay for Allosteric Agonists of the Human D1 Dopamine Receptor: Primary Screen for Potentiators (AID 488982); note: potency is the fitted concentration of half-maximal effect
Summary of the method: (§1)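 Tetracycline-induced HEK293 Trex D1 cells with forced coupling to calcium, loaded with no-wash calcium dye; kinetic fluorescence read 180 s after compound addition for agonism, then a further 180 s after an EC20 dopamine challenge for potentiation.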

[5] = target: D(1A) dopamine receptor (Homo sapiens) (UniProt P21728); experiment: HTS Assay for Allosteric Agonists of the Human D1 Dopamine Receptor: Primary Screen for Antagonists (AID 488983);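 note: calcium flux response to an EC80 dopamine challenge measured with no-wash dye; nearly all actives have a fitted effect of over 65% in size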; note: potency is the fitted concentration of half-maximal effect
Summary of the method: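 Cells are induced with tetracycline and incubated overnight at 30 C, then loaded with calcium dye for 30 to 90 minutes at room temperature. Compound addition is followed by a 180 s read, then an EC80 dopamine addition and another 180 s read.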

[6] = target: Transient receptor potential cation channel subfamily V member 1 (Homo sapiens) (UniProt Q8NER1); experiment: HTS Assay for Compounds that Act as Enhancers of the Vanilloid Receptor 1 (AID 488979); note: 0% is about no effect
Summary of the method: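 TRPV1 cells loaded with Fluo-8 calcium dye; compound added and Ca2+ signal (ex 480/em 520 nm) followed 3 min, then capsaicin at EC20 added and read 2 more min to detect enhancement.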

[7] = target: Thyrotropin-releasing hormone receptor (Homo sapiens) (UniProt P34981); experiment: qHTS for Small Molecule Agonists and Allosteric Enhancers of Human TRH Receptor: Validation Screen for Agonists (AID 493127;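 active = calcium activation more than 3 SD above the typical response in the agonist read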;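 note: intracellular calcium rise by fluo-8 fluorescence before TRH EC20 addition; 0% is about no effect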); conditions: TRH receptor agonist cell assay; at 2 µM; stronger effect = higher value
Summary of the method: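 Cells 2000/well, 10% FCS, 18 h 33.5C/5% CO2 → fluo-8 Ca dye, RT 30 min–1.5 h → FDSS baseline 10 × 1 s → compound added → 230 cycles (1 s/cycle) agonist mode. TRH controls.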

[8] = target: Galactokinase (Homo sapiens) (UniProt P51570); experiment: qHTS Validation Assay for Inhibitors of Human Galactokinase (GALK) (AID 493189); note: 0% is about no effect
Summary of the method: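 GALK (5 nM) with 35 uM ATP and 100 uM galactose in HEPES pH 8.0 with MgCl2, NaCl, DTT and BSA. Reaction ran 1 h at room temperature. Residual ATP read by Kinase-Glo Plus luminescence.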

[9] = Validation screen for small molecules that induce DNA re-replication in SW480 colon adenocarcinoma cells (AID 504364); note: 0% is about no effect
Summary of the method: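 250 cells/well; compound pinned in; 48 hr, 37 C, 5% CO2; Hoechst added, 40 min; nuclear fluorescence imaged, 405 ex / 500-530 em; re-replication scored as increase in high-intensity nuclei.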

[10] = target: Thyrotropin receptor (Homo sapiens) (UniProt P16473); experiment: qHTS Assay for Antagonists of the Thyroid Stimulating Hormone Receptor (AID 488980); note: series mostly up to about 58 µM; 0% is about no effect
Summary of the method: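 TSHR-transfected HEK293 cells (2000/well) in HEPES-buffered HBSS with 70 uM RO 20-1724 were stimulated with 4 nM TSH (EC80, final) in the presence of compound. cAMP was measured by HTRF competition after lysis and 30 min at RT.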

[11] = target: Chromobox protein homolog 1 (Homo sapiens) (UniProt P83916); experiment: qHTS Validation Assay for Inhibitors of HP1-beta Chromodomain Interactions with Methylated Histone Tails (AID 488953); note: nearly all actives have a fitted effect of over 50% in size; note: potency is the fitted concentration of half-maximal effect
Summary of the method: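 50 nM HP1-beta + 50 nM biotin-H3(1-18)K9me3, PBS pH 7.4, 0.01% Tween-20, 30 min RT; compound added, 30 min RT; AlphaScreen beads 10 ug/mL final, 30 min dark; luminescence read.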

[12] = target: ATPase family AAA domain-containing protein 5 (Homo sapiens) (UniProt Q96QE3); experiment: Validation screen for small molecules that inhibit ELG1-dependent DNA repair in human embryonic kidney (HEK293T) cells expressing luciferase-tagged ELG1 (AID 493107); note: nearly all actives have a fitted effect of over 70% in size; note: potency is the fitted concentration of half-maximal effect
Summary of the method: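 Luminescence from ONE-Glo, developed 30 min at room temperature, served as read-out of ELG1-luciferase levels. Beforehand, reporter HEK293T cells received 5-fluorouridine plus test compound for 16 hr at 37 °C.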

[13] = Validation screen for small molecules that induce genotoxicity in human embryonic kidney (HEK293T) cells expressing luciferase-tagged ELG1 (AID 493106); note: 0% is about no effect
Summary of the method: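 Luminescence from an ELG1-luciferase fusion serves as the read-out, rising when genetic stress elevates ELG1 protein. HEK293T reporter cells (2,000 per well) received 23 nL compound, incubated 16 hr at 37 °C, then ONE-Glo for 30 min at room temperature.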

[14] = target: Thioredoxin reductase 1, cytoplasmic (Rattus norvegicus) (UniProt O89049); experiment: qHTS Assay for Inhibitors of Mammalian Selenoprotein Thioredoxin Reductase 1 (TrxR1) (AID 488773); conditions: Potency: inhibition;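 note: drop in NADPH fluorescence over an 8 min run after selenite addition; series mostly up to about 57 µM; % is set by controls: 0 for no effect and ±100 for the full control effect; nearly all actives have a fitted effect of over 40% in size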
Summary of the method: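 Steps: enzyme (90 nM) plus NADPH (400 uM final), 5 min at ~22 deg C; compound added, 15 min; selenite (400 uM final) added; fluorescence followed for 8 min. Concentration-response curves derived from the normalized delta values.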

[15] = target: Methanococcus maripaludis chaperonin (MmCpn) (UniProt Q6LX38); experiment: High-Throughput Screening for Modulators of Cytosolic Chaperonin Activity: MmCpn Primary Screen (AID 488978);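 note: 50 nM MmCpn enzyme hydrolysing 30 µM ATP at 37 °C; 0% is about no effect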
Summary of the method: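 MmCpn at 50 nM final was preincubated 5 min at RT with compound. ATP was then added at 30 uM final for 10 min at 37 C. ADP formed was detected by Transcreener HTRF (665/590 nm).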

[16] = target: D(1A) dopamine receptor (Homo sapiens) (UniProt P21728); experiment: HTS Assay for Allosteric Agonists of the Human D1 Dopamine Receptor: Primary Screen for Agonists (AID 488981); note: 0% is about no effect
Summary of the method: as §1

[17] = Nrf2 qHTS screen for inhibitors: Validation (AID 493153; active = well fitted inhibition curve with a large enough effect in the main read-out, with a control signal flat, not every such curve was filed as active); conditions: viability change: measured here: cytotoxicity max response
Summary of the method: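 Luminescence from an ARE-firefly luciferase reporter in A549 cells gives Nrf2 inhibition; an earlier CellTiter-Fluor fluorescent read flags cytotoxicity. Cells in 5% FBS OPTI-MEM received compound dilution series for 18-24 h at 37°C.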

[18] = target: Peptidyl-prolyl cis-trans isomerase NIMA-interacting 1 (Homo sapiens) (UniProt Q13526); experiment: qHTS Validation Assay to Find Inhibitors of Pin1 (AID 504536; active = well fitted inhibition curve with a large enough effect in the polarisation, with a control signal flat, not every such curve was filed as active; the % refers to the polarisation;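 note: 0% = full Pin1 enzyme wells and -100% = no-enzyme wells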)
Summary of the method: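 Fluorescence polarization competition: compounds (titration) displace HiFluor-488-labeled Pin1-1b peptide from Pin1 (0.3 uM final) in pH 7.5 HEPES buffer with DTT, 10 min at room temperature; %Activity normalized to no-enzyme wells, curves fitted.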

[19] = target: Phosphoglycerate kinase, glycosomal (Trypanosoma brucei brucei) (UniProt P07378); experiment: qHTS Validation Assay to Find Inhibitors of Phosphoglycerate Kinase (AID 504547);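 note: control wells lack PGK and mark full inhibition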
Summary of the method: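 PGK activity was coupled to GAPDH (100nM final), which generates the unstable substrate 1,3-bisphosphoglycerate in-well. Reactions ran 60 minutes at room temperature in 100mM TEA pH 7.6, 5mM MgCl2, 0.01% Tween-20, then Kinase-Glo Plus luminescence was read.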

[20] = qHTS for Inhibitors of Cell Surface uPA Generation: Validation Assay (AID 493164); note: 0% is about no effect
Summary of the method: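 RAW 264.7 cells (4000/well) were plated overnight, then exposed for 18 h at 37 C, 5% CO2 to compounds in a 7-point 1:5 titration (2.45 nM–38.3 uM final). Intracellular ATP was read by ATP-Lite luminescence.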

Sequence of D(1A) dopamine receptor (Homo sapiens) (P21728 whole entry, looked up): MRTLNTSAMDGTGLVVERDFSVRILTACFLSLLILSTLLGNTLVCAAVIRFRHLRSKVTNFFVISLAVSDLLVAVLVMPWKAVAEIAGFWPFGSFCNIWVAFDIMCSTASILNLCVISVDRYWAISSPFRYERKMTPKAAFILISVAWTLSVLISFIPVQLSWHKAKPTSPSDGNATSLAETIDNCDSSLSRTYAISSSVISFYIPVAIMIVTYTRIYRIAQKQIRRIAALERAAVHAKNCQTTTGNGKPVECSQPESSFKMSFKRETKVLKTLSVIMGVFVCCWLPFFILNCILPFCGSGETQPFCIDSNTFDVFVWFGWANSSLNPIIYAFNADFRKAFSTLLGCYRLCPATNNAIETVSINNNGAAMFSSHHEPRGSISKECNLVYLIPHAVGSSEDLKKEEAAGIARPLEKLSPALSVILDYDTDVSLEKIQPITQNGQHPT
Sequence of ATPase family AAA domain-containing protein 5 (Homo sapiens) (Q96QE3 whole entry, looked up, the tested form may be a part): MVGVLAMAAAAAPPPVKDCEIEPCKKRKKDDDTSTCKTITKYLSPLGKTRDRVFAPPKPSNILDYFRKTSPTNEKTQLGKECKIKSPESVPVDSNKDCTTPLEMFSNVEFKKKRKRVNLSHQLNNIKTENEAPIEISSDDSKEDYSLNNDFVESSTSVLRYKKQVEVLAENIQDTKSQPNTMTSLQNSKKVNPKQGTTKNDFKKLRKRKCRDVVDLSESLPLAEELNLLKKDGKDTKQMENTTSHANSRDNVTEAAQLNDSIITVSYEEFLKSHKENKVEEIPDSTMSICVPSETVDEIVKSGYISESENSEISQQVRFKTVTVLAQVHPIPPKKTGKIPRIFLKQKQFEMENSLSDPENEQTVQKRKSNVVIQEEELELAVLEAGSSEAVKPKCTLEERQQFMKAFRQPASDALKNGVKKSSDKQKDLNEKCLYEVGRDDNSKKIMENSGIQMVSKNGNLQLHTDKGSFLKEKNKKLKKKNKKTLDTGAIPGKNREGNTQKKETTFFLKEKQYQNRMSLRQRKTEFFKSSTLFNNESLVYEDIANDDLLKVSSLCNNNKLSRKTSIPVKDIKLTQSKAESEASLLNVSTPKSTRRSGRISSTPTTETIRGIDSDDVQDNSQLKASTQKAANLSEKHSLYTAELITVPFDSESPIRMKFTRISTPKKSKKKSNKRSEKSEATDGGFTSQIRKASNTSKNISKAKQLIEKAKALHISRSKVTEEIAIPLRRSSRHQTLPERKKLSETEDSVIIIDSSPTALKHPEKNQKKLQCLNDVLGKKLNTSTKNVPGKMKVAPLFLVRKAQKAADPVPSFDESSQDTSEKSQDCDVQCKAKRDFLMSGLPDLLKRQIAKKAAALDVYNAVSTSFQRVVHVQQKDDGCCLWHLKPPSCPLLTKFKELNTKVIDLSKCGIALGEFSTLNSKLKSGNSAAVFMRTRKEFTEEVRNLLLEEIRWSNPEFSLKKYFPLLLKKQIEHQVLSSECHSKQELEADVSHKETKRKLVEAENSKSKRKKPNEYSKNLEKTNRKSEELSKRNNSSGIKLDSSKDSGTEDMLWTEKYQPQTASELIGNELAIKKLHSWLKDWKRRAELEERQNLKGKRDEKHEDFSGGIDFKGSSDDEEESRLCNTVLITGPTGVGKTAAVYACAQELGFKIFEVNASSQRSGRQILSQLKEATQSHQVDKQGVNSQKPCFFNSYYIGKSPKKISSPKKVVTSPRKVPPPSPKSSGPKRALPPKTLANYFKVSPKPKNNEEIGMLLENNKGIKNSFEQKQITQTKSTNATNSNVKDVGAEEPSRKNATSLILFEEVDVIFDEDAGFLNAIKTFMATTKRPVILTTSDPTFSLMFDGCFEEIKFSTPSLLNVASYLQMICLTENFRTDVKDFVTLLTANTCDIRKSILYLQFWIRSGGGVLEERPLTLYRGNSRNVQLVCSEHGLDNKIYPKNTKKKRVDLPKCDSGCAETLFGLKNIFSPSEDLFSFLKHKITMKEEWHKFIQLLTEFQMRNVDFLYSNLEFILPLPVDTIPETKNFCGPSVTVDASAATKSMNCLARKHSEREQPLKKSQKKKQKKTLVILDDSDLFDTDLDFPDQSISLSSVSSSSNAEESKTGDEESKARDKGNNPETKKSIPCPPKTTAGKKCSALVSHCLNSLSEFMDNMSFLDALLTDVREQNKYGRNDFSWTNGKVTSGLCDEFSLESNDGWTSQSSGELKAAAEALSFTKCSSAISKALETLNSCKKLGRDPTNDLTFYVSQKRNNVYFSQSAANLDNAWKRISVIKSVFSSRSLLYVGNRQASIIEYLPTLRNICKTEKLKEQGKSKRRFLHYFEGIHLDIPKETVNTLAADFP
Sequence of M-phase phosphoprotein 8 (Homo sapiens) (Q99549 whole entry, looked up): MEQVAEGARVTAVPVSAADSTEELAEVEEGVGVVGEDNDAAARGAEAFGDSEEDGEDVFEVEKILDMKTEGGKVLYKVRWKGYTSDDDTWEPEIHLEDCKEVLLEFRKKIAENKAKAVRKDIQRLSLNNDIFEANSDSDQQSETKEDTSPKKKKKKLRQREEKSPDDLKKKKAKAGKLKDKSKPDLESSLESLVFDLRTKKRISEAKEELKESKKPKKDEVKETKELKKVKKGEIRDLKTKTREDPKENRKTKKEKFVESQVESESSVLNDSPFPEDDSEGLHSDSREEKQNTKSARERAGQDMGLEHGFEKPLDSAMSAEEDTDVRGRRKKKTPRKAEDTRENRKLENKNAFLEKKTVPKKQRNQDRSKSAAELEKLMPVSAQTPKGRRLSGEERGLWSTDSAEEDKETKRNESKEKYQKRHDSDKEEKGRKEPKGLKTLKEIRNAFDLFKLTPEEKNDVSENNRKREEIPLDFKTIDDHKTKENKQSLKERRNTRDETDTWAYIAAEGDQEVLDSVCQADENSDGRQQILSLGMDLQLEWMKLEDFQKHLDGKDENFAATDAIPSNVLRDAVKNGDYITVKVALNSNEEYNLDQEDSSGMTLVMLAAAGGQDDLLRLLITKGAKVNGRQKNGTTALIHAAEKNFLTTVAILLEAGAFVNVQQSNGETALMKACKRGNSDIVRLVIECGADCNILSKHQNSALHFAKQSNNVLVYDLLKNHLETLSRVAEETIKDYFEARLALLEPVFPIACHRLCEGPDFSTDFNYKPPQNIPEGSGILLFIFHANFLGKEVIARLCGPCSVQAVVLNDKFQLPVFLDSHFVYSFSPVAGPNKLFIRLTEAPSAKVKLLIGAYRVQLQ
Sequence of Thyrotropin-releasing hormone receptor (Homo sapiens) (P34981 whole entry, looked up): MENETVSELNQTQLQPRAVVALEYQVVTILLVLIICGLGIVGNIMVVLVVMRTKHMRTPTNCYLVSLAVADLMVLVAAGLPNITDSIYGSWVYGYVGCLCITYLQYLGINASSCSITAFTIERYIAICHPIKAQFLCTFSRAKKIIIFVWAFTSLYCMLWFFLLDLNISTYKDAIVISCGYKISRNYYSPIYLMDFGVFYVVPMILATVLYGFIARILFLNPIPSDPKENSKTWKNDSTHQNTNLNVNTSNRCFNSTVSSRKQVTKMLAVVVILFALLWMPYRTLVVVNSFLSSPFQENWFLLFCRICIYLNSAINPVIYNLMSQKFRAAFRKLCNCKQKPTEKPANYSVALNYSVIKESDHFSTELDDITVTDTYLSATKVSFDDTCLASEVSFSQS
Sequence of ATP-dependent 6-phosphofructokinase (Trypanosoma brucei brucei) (O15648 whole entry, looked up): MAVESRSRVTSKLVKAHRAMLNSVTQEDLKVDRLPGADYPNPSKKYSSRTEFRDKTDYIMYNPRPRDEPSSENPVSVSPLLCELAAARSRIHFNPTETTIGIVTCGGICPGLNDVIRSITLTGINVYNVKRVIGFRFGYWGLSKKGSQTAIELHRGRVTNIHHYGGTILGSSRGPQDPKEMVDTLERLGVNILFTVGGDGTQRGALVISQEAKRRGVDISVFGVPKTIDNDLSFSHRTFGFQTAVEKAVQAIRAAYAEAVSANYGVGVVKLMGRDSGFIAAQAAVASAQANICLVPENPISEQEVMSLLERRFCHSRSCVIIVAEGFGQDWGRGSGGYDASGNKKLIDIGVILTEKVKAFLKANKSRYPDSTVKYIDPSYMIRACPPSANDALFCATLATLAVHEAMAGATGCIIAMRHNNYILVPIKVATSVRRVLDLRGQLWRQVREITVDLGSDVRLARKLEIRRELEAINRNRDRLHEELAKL
Sequence of Flap endonuclease 1 (Homo sapiens) (P39748 whole entry, looked up): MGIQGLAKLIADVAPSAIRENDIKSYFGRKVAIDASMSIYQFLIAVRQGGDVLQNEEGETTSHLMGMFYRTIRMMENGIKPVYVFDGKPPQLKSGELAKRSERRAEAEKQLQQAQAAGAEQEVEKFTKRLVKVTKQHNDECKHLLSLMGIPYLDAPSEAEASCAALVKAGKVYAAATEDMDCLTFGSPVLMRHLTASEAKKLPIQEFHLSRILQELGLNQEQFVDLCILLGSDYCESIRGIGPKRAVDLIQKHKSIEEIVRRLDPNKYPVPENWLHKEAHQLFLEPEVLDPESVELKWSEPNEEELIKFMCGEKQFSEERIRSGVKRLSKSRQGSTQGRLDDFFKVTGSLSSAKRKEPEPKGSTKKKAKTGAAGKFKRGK
Sequence of Chromobox protein homolog 1 (Homo sapiens) (P83916 whole entry, looked up): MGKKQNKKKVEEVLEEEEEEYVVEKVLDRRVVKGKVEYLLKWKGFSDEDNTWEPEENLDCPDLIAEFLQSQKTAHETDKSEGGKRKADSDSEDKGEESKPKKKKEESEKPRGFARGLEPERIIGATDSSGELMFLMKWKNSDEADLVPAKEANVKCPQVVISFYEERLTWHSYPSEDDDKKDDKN
Sequence of Galactokinase (Homo sapiens) (P51570 whole entry, looked up): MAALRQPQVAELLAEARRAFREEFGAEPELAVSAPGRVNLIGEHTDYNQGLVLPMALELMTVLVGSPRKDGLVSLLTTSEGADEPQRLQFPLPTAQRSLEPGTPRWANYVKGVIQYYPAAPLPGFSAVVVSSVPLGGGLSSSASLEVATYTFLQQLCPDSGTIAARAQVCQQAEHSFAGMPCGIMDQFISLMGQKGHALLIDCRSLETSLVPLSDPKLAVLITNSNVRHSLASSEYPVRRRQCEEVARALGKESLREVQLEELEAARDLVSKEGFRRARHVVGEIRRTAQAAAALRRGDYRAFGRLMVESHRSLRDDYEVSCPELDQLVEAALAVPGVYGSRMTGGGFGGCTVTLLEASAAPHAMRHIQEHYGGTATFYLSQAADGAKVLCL

C[N+](C)(C)CCCCCCCCCC[N+](C)(C)C
inactive: outcome [1]

COc1ccc(CN2CCNCC2)c(OC)c1OC
inactive: Potency [2]

CCOC(=O)NC(O)C(Cl)(Cl)Cl (stereo not given)
inactive: Potency [2]

CN1C[C@H](C(=O)N[C@]2(C)O[C@@]3(O)[C@@H]4CCCN4C(=O)[C@H](Cc4ccccc4)N3C2=O)C[C@@H]2c3cccc4[nH]cc(c34)C[C@H]21
inactive: Potency [3] | Potency [4]
active: Potency [5] 8.91 µM

CCC1(c2ccccc2)CCC(=O)NC1=O (stereo not given)
inactive: Potency [2]

O=c1n(Cl)c(=O)n(Cl)c(=O)n1Cl
inactive: Potency [2]

OC(O)C(Cl)(Cl)Cl
inactive: Potency [2]

CCN(Cc1ccc(Cl)nc1)/C(=C/[N+](=O)[O-])NC
inactive: Potency [2]

c1ccc2nc(N3CCNCC3)ccc2c1
inactive: Potency [3] | outcome [6] | activation [7] -0.562% | outcome [8] | outcome [9]

NC(N)=N/N=C/c1c(Cl)cccc1Cl
inactive: Potency [4]

CCNC(=O)NCc1cccc(Cl)c1
active: Potency [2] 15.8 µM

CC(N)C(=O)OC(C)(C)Cc1ccc(Cl)cc1 (stereo not given)
inactive: Potency [3] | outcome [6] | outcome [10] | outcome [8] | outcome [9]

O=C1CC2(CCCC2)CC(=O)N1CCCCN1CCN(c2ncccn2)CC1
inactive: Potency [11]

COC(=O)C1=C(C)NC(C)=C(C(=O)OC)C1c1ccccc1[N+](=O)[O-]
active: Potency [3] 39.8 µM | Potency [11] 35.5 µM | Potency [4] 2.59 µM | Potency [12] 18.3 µM

CCS(=O)(=O)C(C)(C)S(=O)(=O)CC
inactive: Potency [2]

CC[C@H]1CN2CCc3cc(OC)c(OC)cc3[C@@H]2C[C@@H]1C[C@H]1NCCc2cc(OC)c(OC)cc21
active: Potency [12] 0.259 µM
inactive: outcome [1] | outcome [13]

COc1ccc(C(=O)N2CCCC2=O)cc1
inactive: Potency [14] | Potency [3] | Potency [11] | outcome [15] | outcome [6] | outcome [10] | outcome [16] | Potency [4] | Potency [5] | outcome [13] | Potency [12] | activation [7] 0.812% | outcome [17] | outcome [8] | outcome [9] | outcome [18] | outcome [19]
-4.73%: viability change [17]

C#C[C@]1(O)CC[C@H]2[C@@H]3CCC4=CC(=O)CCC4=C3C=C[C@@]21CC
inactive: Potency [2]

NC(=O)CN1CCCC1=O
-6.84%: viability change [17]
inactive: Potency [14] | outcome [1] | Potency [3] | Potency [11] | outcome [15] | outcome [6] | outcome [16] | Potency [4] | Potency [5] | Potency [2] | outcome [13] | Potency [12] | activation [7] -0.312% | outcome [17] | outcome [20] | outcome [8] | outcome [9] | outcome [18] | outcome [19]
